In PubChem BioAssay AID1159506 (National Center for Advancing Translational Sciences (NCATS), 2015) one finds seed-corrected z-score data, which are given here for 132 sequences.

Over roughly 59,000 sequences, the read-out has its median near -0.00055; the lowest 2% begin near -2. Many of the other results were omitted from the sample, so the lowest values are more common in it than they were.

The nature of the experiment: Identification of proteins required for the processing of the EWS-FLI1 nascent transcript.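 Also: robust z of luciferase light less the median z of siRNAs with the same seed.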 The settings on record: TC32 Ewing sarcoma NR0B1-luc vs CMV-luc (EWS-FLI1 target promoter against control promoter), 48 h; screened at 20 nM (by protocol). The method in brief: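 Readout: OneGlo luminescence, 48 h post-transfection, TC32-NR0B1-luc vs TC32-CMV-luc in parallel. siRNA 20 nM final, RNAiMax lipid, 600 cells/well; z-score-MAD transformed, then seed-adjusted.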
Consider AAACGGAGUCGUAGGAUCC against BMP15, for which the seed-corrected z-score was -0.603. The value for UUUUGUUCGUCUCCGUUCC against AK4 was 0.42; that for UAUAGGUGUAGAUUACAGG against OR13G1 was -0.49; that for UUCUUACUCCAAUAUCUCC against WWC2 was -0.0295. To UGUUGUAGAUCCAUAGUUC against KLHDC2 belongs -4.33.

Sequence UAUCUGAAGAUCUAGACUC against ZNF280D returned a seed-corrected z-score of -0.0696. The value for GAAGGUGCAGAUCUGUUUG against SCX was -2.92; that for UAAGUCCCAAUUCACUCUC against FAM134B was 2.19. To UCCGGAGUAAGCUUCAACC against DHX9 belongs -0.429. To UUAUAUAUCUCCUGGAGCG against AGPAT3 belongs -0.537; to UUGAAGACCAGGUAUUCCC against AGBL4, -0.596.

In turn, UUGUAUACAACCUAUCAAC against B4GALT6 had a seed-corrected z-score of -0.657. The value for UCGGUAAUCCGGGUGAAGC against FGF14-AS2 was -0.163; that for UAUCUUCACUGAAUUGACC against ARL8B was 0.269. To UACCAUAUUAUACACUUGC against STARD6 belongs -0.0986; to AUCCAGAUUAGUUUCCCUC against VIM, -2.52.

Sequence AACGGAAAUGCUGACAUCG against EPRS registered a seed-corrected z-score of -0.386.

Turning to UUCUCGAUCAAGAGCAUCC against SPEF2, the seed-corrected z-score was -12.2. To UUGACGUGCAUGAAGGACC against DUSP3 belongs -0.254; to UCUGUGGUGAUGAACACUC against OR5J2, -1.13; to UUCGUGAAAGGAUCUGCUG against FRMD4B, -0.649. To UGACUUGGCACAGUAUAUC against FAM83A belongs -0.413; to UUAUUGAUGCGUUGAUUUG against CCDC88C, 0.00274. The value for UAUUUGAAGCUCCAGGGUG against FBXL15 was 0.429.

As for ACGGUUUUUACAUCGAUUC against PTPRO, the seed-corrected z-score is 0.657. UAGGAUCCAGGGUUAGUUU against RPL18 had a seed-corrected z-score of -2.17. The sequence UUAAUGAUAGAGACUAGGA against LTC4S showed a seed-corrected z-score of -0.727. The value for UAUGCUUUUAGACGAUUGG against ASB14 was -0.444.

In turn, AACGAUUUUAUCCAAAAUG against FBXO25 gave a seed-corrected z-score of 0.881.

The sequence UUUGUUGUCUGGUUGGAGC against ZDHHC14 had a seed-corrected z-score of -0.328. In the case of UACAGUACAAACAAGGCUG against CEBPA, the seed-corrected z-score was -0.377. To AAAGGCGUAGAGGAGCUGG against TRIB3 belongs -3.4; to UAGAUGUGCAUGUAGGUGA against ADO, 0.279; to UUCGAUUCCAAGCCUUACG against CCDC113, 0.591. To UAUGCUCAAAUACCUUUGC against CAT belongs 0.148; to UUGCAAUUGAAUUCACAGC against SRI, -0.0706. The value for UGUGGACAAGGUCUAGGGC against LOC401317 was -2.18. In turn, AGAGUUAAAACUGGAGGCG against POU2F3 yielded a seed-corrected z-score of 0.349.

For the sequence UUGAUUUCCACGUUGCAUC against SLC10A2, the seed-corrected z-score was -2.5. The value for UCAUUUCGCACAGCUUCCU against RARG was 0.369; that for UAUUGGAUCCGGUGCAACC against SYPL2 was -0.246; that for UCAACCUUUACUGAAGGCC against ARNTL was -0.133. Take UCAGGUUCUUUGUCUGACC against IRS1: the seed-corrected z-score is -1.53. For the sequence UGCUGUAUAAUAUCCUUGC against GALNT3, the seed-corrected z-score stood at 0.503. UUCGAACUAAGGCACGAGC against ABCB5 displayed a seed-corrected z-score of -0.392.

On to UUAUUUAUUGCCGCUCAGG against SFTA2, for which the seed-corrected z-score is -2.64. The value for UAGUGCACCACGCAGGUCU against FKBP1A was 0.92; that for UUAGUUCCAUGCCUUGCUC against ATP6V0A4 was -0.497; that for AUAGCAGUCAACAUCGUAG against TMED3 was -2.8. To UUGCCUUCCAAGUUCUUUC against TNP2 belongs -0.491; to UUACUUUGUAGAUACAACA against FAM201A, -1.74; to UUCUGGUUAGUCAUAUUGG against HDAC1, -0.41. The value for AAACUGACCAUUCACUACC against DCAF12 was -10.7; that for ACAUCAACCACUACAGUGC against PCDHB7 was -0.314. UAGGGAUUCCCUGUAGUUC against COLEC10: the seed-corrected z-score was 1.57. The value for AAGUGGAACACUCAAGUCC against ZNF471 was -1.03; that for AAGCUUGCCAAUACCCUGG against RPLP2 was -2.77; that for UACUGUCGAACUUUGCCUG against HEPH was -1.6.

In turn, AUAGUUCCCUCGAUGAGGC against CCS showed a seed-corrected z-score of 0.322. To UUCUUGAACUGUCUAAACC against CERKL belongs 0.919; to AAACGAAAAAUGAACACUC against POU3F1, 0.371; to UCUCUUUCCUCUGCGUGCG against GDF7, -2.92. To UCACUGUUUACUUAGCGCU against HIST1H2BJ belongs 1.62. To AUAGGUAUCAGGCACCCAG against GABRB2 belongs 1.35.

Take UAUGGGUCUACCGUCACAC against MIOS: the seed-corrected z-score was -1.14.

The sequence UAACAUCGCACCAGUAAUC against L3MBTL4 gave a seed-corrected z-score of -0.0952. On to UUGGAUACAAAGGAACAAC against DHX32, for which the seed-corrected z-score amounted to -0.291. To UAAGUGGAAAUCCUCGGGC against WBP2NL belongs 1.46. The value for AAUUCUUUUUGUCUGGAUC against PRSS35 was 0.405; that for UCAGGUGCAAUUGGGAGCU against TCEB1P3 was -2.71. The value for UCAGGGUAUUUGGUGAGGG against KCTD1 was -0.632; that for UUCUAUGAAAUCGUAAGGC against ME2 was -0.054; that for UCUGCUGUCCUGUAAGUCG against AMACR was 0.214. For the sequence UCGGCGAUGUAGGAGAUGG against APBA2, the seed-corrected z-score was 0.0663.

For UUUGCGAAACUCCAAGUCC against LMNB1, the seed-corrected z-score was -0.159. The value for AAUGGAUUCAGUUACUUGC against TACSTD2 was -0.0397; that for UCUGUUUCUCGCGCACUCG against COX7A1 was 0.0308.

As for UUUCACUCCACUGAAGUAC against CDKL1, the seed-corrected z-score was determined as -0.736. To UUUUGUCCCGGAACAUGCG against BCR belongs -0.22; to UUACCAGAUAGGAUGAUCA against OR5P2, 0.365.

In the case of UUAAACUUCACGUUGUCCU against RPL38, the seed-corrected z-score is -2.01. UACAGGUAGACCUCGUGGG against UPK3A registered a seed-corrected z-score of 0.24. The sequence UGUAUUGCAAGGUUAUAAC against ZNF836 displayed a seed-corrected z-score of 0.433. To AAAUGGUCCAGCAAAUUCU against NPPA belongs 0.589.

As to UCGGUAUUCGAUGUGGUCC against CD177, the seed-corrected z-score came to 1.39. The value for UCCUUUUCCACGACCAUCG against CCR2 was -1.29; that for UUAAGACAUAUCCUGGUGC against YY1AP1 was -2.26. The value for UGACAAAUCACUGUAUGUC against ZIM2 was -0.582; that for UAGCCGCUGACUUUGAUGC against SLC39A13 was 0.264; that for AAUGGACCUAGAUUUCAGG against C16orf59 was 1.27. As to UUCUCCAUCAUGCGAAUGG against FEN1, the seed-corrected z-score is 0.188.

Sequence UACUUGUGAUCAUCUAGAC against PSMD1 displayed a seed-corrected z-score of -2.21. To AAAGUAAAGAUAUGCGUGU against TBX21 belongs 1.07; to UCUGGAUCGAGGAAGCGAG against GNLY, -2.28. The value for AAGGGUAUUGGGAUUGAGC against MAP3K13 was 0.023. The sequence UUUCGUAUUCUGAGGACCG against DLGAP5 gave a seed-corrected z-score of 0.243. Consider UGUUAAGUAGAAAAUAACC against CD83, for which the seed-corrected z-score was 0.552. Consider UGUGCGACUGGAGAAUGCG against KRT81, for which the seed-corrected z-score is -0.00183. The value for UGGGAGCAAAGCAUAGUCG against PNMA3 was -1.88; that for AACUUGAGGAGGGUAAGUG against SERPINF2 was -2.44. For UAGGUUACGUGUCCAGAGG against NR2F6, the seed-corrected z-score was -0.85. The value for UGAGGCUCCAGUUUCAGGC against SLC3A2 was 1.53. The value for UUGGUAAACAUCUCCAGGC against TRIM63 was 1.24. Consider UUCAGGACAAUCUUGUUCC against UBL5, for which the seed-corrected z-score turned out to be -0.0381. To UUCUAAACAACUCUUGGAC against RPUSD4 belongs -0.962; to UUCUCUUCAACCCACUUGG against JAKMIP1, -2.7; to UUCACGACGAUGAUUCCCU against DYNLRB1, -0.1. The value for UUACAUUCUGAGCCCAUCC against HTR7 was -0.311. The value for AUACUGGACACUCUUGCCG against RNF5 was -2.86; that for UUGUUACUAAGAUCAACAG against PIWIL4 was -0.273; that for “AUUGUAACCAGUCACGUAC against FLRT3” was 0.235. On to UCUGGUGAACGACUCUUGC against MGMT, for which the seed-corrected z-score is 0.137. To AAUUCAUCCAUGAUUCUGC against FAM134B belongs -0.291. To UGUCGUACCAGUCGGACCA against TAC1 belongs -2.02; to UAGAAUCCCACUGCGAUGC against TTYH3, -0.966; to UCAGGUACAAUUCUGAUUC against KRT38, -0.223. To UAUUAGGUCUUAUUUAUUC against NXNL2 belongs 0.499; to UUAGGUAACGGAAACGGGC against LDHC, 0.562; to UGAGUCAAAUGUUCUUUGG against KLF16, 0.422.

UAAAGAUGCAGAUAAUAAC against NMUR1 yielded a seed-corrected z-score of 0.231. To AAUCUGUCUGUAGGUAUCC against TBC1D22B belongs -0.38; to UGCGAAUCUGCUAGGAUGC against GLTSCR1L, 0.0332. To UUGGUUGUCAGAGUAGGUG against HSPA1L belongs -2.39; to UAACUUAUCUAAACUACUC against SPAG9, -0.547; to UAUUGAUGCUGCAUGACCC against ITGAM, 0.677.

Sequence UUUCAUAGUAAUCGUAGAC against LOC728715 yielded a seed-corrected z-score of 0.493.

As for AUCAGUACUAAAAUAUCGG against ATG2B, the seed-corrected z-score was 0.25. With UGAUCUAUCUUAGUCGCUC against POLQ, the seed-corrected z-score is -0.0262.

In turn, UCCAUAGCAGGAUUAUUGC against ACSL4 gave a seed-corrected z-score of -4.37.

AAGGAAAUUAGGAUAAUAG against FAM217B gave a seed-corrected z-score of 0.732. In turn, UCUGGAUUAUGGGUAGGCC against CHTOP showed a seed-corrected z-score of -1.42. To AAAUGUACACCAUAUAAGC against ELOVL6 belongs -2.75.
